Assay outcomes as filed in PubChem BioAssay.
In the library only some 2.4% were active in any assay of this set; here they are far more common.
M1 antag: antagonists of human M1 muscarinic receptor; P11229; CHO-K1 hM1, Fluo-8 calcium fluorescence, ACh EC80 antagonist; inhibition, % at 3 µM; actives 1.3% (n = 360,000);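 active = percent inhibition above its own plate's cutoff, namely the mean of that plate's compound wells plus 3 SD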;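 note: peak over basal fluorescence ratio during 140 s after agonist addition; 0% = ACh EC80 plus DMSO and 100% = DMSO alone without agonist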
Target sequence (P11229 whole entry, looked up): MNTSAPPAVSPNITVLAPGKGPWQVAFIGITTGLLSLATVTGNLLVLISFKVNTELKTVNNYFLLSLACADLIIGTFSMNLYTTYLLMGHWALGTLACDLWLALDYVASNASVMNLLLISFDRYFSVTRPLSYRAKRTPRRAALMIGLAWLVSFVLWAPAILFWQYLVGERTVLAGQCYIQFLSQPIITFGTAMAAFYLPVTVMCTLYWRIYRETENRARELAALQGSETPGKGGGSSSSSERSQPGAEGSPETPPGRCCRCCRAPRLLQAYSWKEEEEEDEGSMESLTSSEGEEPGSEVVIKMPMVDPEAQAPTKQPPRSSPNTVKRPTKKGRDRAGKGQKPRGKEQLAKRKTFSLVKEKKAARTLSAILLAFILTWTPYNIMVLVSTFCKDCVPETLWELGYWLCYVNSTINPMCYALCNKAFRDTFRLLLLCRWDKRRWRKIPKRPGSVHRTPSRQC
CHRM1 agonist: activates human CHRM1 receptor | AID 588814 | CHO-K1 hM1, Fluo-8 calcium fluorescence, agonist mode; 0% DMSO, 100% acetylcholine EC100 | activation, % at 3 µM | actives 0.33% (n = 360,000) | P11229;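 active = activation above the run's mean compound activation plus 3 SD, cut at about 16% in these data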;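 note: peak over basal fluorescence ratio within a 140 s kinetic read after compound addition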
M1 PAM: potentiates human M1 receptor response to acetylcholine; P11229; CHO-K1 hM1, Fluo-8 calcium fluorescence, ACh EC20; 0% = ACh EC20, 100% = maximal ACh; activation, % at 3 µM; actives 0.088% (n = 360,000); AID 588819; in the data active = activation above about 19%, passing the limit was not always enough
CHO-K1 Ca ag: nonselective activator or artifact in parental CHO-K1 cells | Fluo-8 calcium fluorescence; scaled to maximal ATP response, vehicle zero | actives 0.48% (n = 360,000) | activation, % at 3 µM; in the data active = activation above about 15%;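 note: untransfected CHO-K1 host cells lacking M1 receptor as counterscreen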
CHO-K1 Ca antag: nonselective inhibitor or artifact in parental CHO-K1 cells. inhibition, % at 3 µM. AID 602250. actives 0.6% (n = 360,000). ATP-induced calcium, Fluo-8 fluorescence;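 active = inhibition above a per-plate cutoff, the plate's mean sample inhibition plus 3 SD, cut at about 24% in these data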;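 note: 0% = DMSO plus EC80 ATP and 100% = DMSO alone without ATP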
CHO-K1 Ca PAM: nonselective activator or artifact in parental CHO-K1 calcium assay; actives 0.02% (n = 360,000); ATP EC20, Fluo-8 calcium fluorescence; 0% at ATP EC20, 100% at ATP max; activation, % at 3 µM; AID 602247;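 active = activation above the run cutoff, the mean activation of all test compounds plus 3 SD, cut at about 40% in these data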;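 note: peak over basal fluorescence ratio in a 140 s read after ATP addition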
The depositor's hits bear a star.

SMILES | M1 antag | CHRM1 agonist | M1 PAM | CHO-K1 Ca ag | CHO-K1 Ca antag | CHO-K1 Ca PAM
O=C(COc1ccc2ccccc2c1)Nc1ccc(Cc2ccncc2)cc1 | 43* | 0 | -20 | 11 | 25* | -3
C=CCN1CCN(c2ccncc2S(=O)(=O)N2CCCCC2)CC1 | 31* | -7 | -18 | 0 | 4 | 5
CC(C[N+](C)(C)C)OC(=O)C1(c2ccccc2)CCCC1 (stereo not drawn) | 93* | -5 | -26 | 1 | -11 | 17
CN(CC(=O)Nc1ccc(F)cc1)C(=O)CSc1ncccn1 | -5 | -1 | 6 | 0 | -9 | -8
COc1ccc(OC)c(S(=O)(=O)N2CCN(CC(O)COc3ccccc3)CC2)c1 (stereo not drawn) | 2 | -2 | 3 | 7 | -8 | 6
COc1ccc(CNS(=O)(=O)CCNC(=O)c2ccc3c(c2)OCO3)cc1 | 1 | -2 | 1 | -1 | 24* | -19
CCCCSc1nc2c(cc1C#N)CCC2 | -11 | -2 | 5 | 0 | -19 | 13
Cc1ccc(C(=O)N/C(=C\c2ccco2)C(=O)NCCN2CCCCC2)cc1C | -3 | -6 | 6 | 0 | -2 | -9
COc1ccccc1C(=O)NC(=O)Cn1nc(C)c([N+](=O)[O-])c1C | -8 | 1 | 5 | 0 | -5 | -13
CCCOc1cccc(C(=O)NC(=S)Nc2ccc(N3CCN(C)CC3)cc2)c1 | 58* | -13 | -30 | 1 | -11 | 17
Brc1ccccc1OCCCN1CCCCCC1 | 0 | -8 | -2 | 1 | -21 | 22
O=C(NCc1ccc2c(c1)OCO2)C1CC(=O)N(CCc2ccc(Cl)cc2)C1 (stereo not drawn) | -1 | -4 | 5 | 3 | -6 | 13
Cc1cccc2cc(-c3nc4c(C)cccn4c3NCc3ccco3)c(=O)[nH]c12 | 28* | 2 | -15 | 3 | -3 | 13
O=C(O)CCN1C(=O)C(=C2CCCCCC2)SC1=S | -7 | -3 | 6 | 0 | -2 | 18
O=C(CCc1nc(-c2ccc(Cl)cc2)no1)NC1CCCCC1 | 1 | 1 | -2 | 17* | 5 | 2
O=C(NCC(=O)N(CC1CCCO1)C(C(=O)NC1CCCCC1)c1ccccc1)c1cccs1 (stereo not drawn) | -20 | -1 | 7 | 1 | -11 | 12
CCn1c(=S)sc2c(=O)n(CC(=O)NCCCc3ccccc3)c(C)nc21 | 7 | -1 | -1 | 1 | -7 | 13
Cc1ccc(SCCC(=O)Nc2cccc(N(C)S(C)(=O)=O)c2)cc1 | -3 | 0 | 9 | 25* | 42* | -2
CCCCN(C)C(=O)c1ccc2c(c1)N(CC)C(=O)c1ccccc1S2=O (stereo not drawn) | 23 | -10 | -19 | 0 | 0 | -10
CCOC(=O)c1ccc(NC(=O)c2ccc(C)c(S(=O)(=O)N3CCOCC3)c2)cc1 | 51* | 6 | -18 | 13 | 30* | 1
COc1ccc(Nc2ncnc3ccccc23)c(OC)c1 | 3 | -3 | 0 | 0 | -4 | 16
CC(C)C[C@H]1CN=C(Nc2ccccc2)N1CCc1cccc(F)c1 | 57* | 63* | -39 | 85* | 43* | -23
Cc1ccccc1CN(C)C(C)C(=O)Nc1ccccc1F (stereo not drawn) | -4 | -3 | 7 | 19* | -5 | 18
Cc1ccc(S(=O)(=O)NN2C(=O)/C(=C/c3cccs3)SC2=S)cc1 | -20 | 0 | 12 | -1 | 26* | -23
COc1ccccc1C(CNC(=O)C1COc2ccccc2O1)N1CCCC1 (stereo not drawn) | 77* | -6 | -24 | 2 | -24 | 7
CN(C)C(=O)CSc1n[nH]c(=O)n1CCc1ccccc1 | 3 | -3 | 0 | 1 | -10 | 6
O=C(CCCN1CCC(C(=O)c2ccc(F)cc2)CC1)c1ccc(F)cc1 | 89* | -9 | -28 | 4 | -4 | 9
Cn1c(=O)c2c(nc(CN3CCN(CCO)CC3)n2Cc2cccc3ccccc23)n(C)c1=O | 9 | -4 | 1 | 0 | 26* | -8
